Whole data set: some 4,100 sequences, median “RBNS R-value (6-mer enrichment in protein-bound RNA vs input library)” near 0.99, cut for the highest 2% near 1.4. Shown is part of a subset that was picked to be rich in the highest values.
Tested on: PfIESI-1 RRM domain (Plasmodium falciparum ortholog aa 875-1232, GST fusion)
Assay: RBNS R-value (6-mer enrichment in protein-bound RNA vs input library) (ratio); higher = stronger binding preference; the methods of the paper give 50 / 100 / 500 nM protein instead
Experimental: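 RNA Bind-n-Seq: recombinant GST-tagged IESI-1 RRM domain was incubated at room temperature with a random 40-nt in vitro transcribed RNA library at 250, 500 or 1000 nM protein. Bound RNA was pulled down on glutathione beads and sequenced. R-value is the enrichment of each 6-mer in the bound RNA relative to the input library. Each 6-mer sits inside the random 40-mer context, not as an isolated oligo. Values are replicate 1 only.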

Row | Sequence | RBNS R-value (protein concentration: 250 nM) | RBNS R-value (protein concentration: 500 nM) | RBNS R-value (protein concentration: 1000 nM)
1 | AGUAAA | 0.862 | 1.01 | 0.909
2 | AUAUAC | 0.837 | 0.813 | 0.766
3 | ACCUAU | 0.891 | 0.846 | 0.828
4 | ACGGGA | 1.1 | 1.06 | 1.1
5 | UUGUCA | 0.891 | 0.887 | 0.9
6 | UAUUGA | 1.07 | 1.14 | 0.985
7 | GAUGUA | 1.25 | 1.39 | 1.2
8 | CCCGCU | 1.09 | 0.999 | 1.04
9 | GCACGG | 1.02 | 0.986 | 1.05
10 | GUCUUC | 0.908 | 0.868 | 0.954
11 | CGAGAC | 1.23 | 1.2 | 1.18
12 | CUUAGC | 0.907 | 0.84 | 0.885
13 | ACCGAG | 1.34 | 1.24 | 1.25
14 | CUGAUU | 2.52 | 2.66 | 1.97
15 | UACCUA | 0.87 | 0.814 | 0.831
16 | CAAUGG | 1.03 | 1.03 | 1.06
17 | CUUAAG | 0.818 | 0.849 | 0.846
18 | AAAUGA | 1.42 | 1.6 | 1.38
19 | AAAUGC | 0.994 | 1.07 | 1.05
20 | GUGAUG | 2.02 | 2.17 | 1.72
21 | CAUUGC | 0.987 | 0.973 | 0.976
22 | CCUUGU | 0.991 | 0.946 | 0.954
23 | AAUUCG | 0.99 | 1.06 | 1.02
24 | UAUGCG | 0.899 | 0.892 | 0.894

Row | Sequence | RBNS R-value (protein concentration: 250 nM) | RBNS R-value (protein concentration: 500 nM) | RBNS R-value (protein concentration: 1000 nM)
25 | AAUGUU | 0.827 | 0.922 | 0.9
26 | UACCCG | 1.3 | 1.16 | 1.2
27 | UGAUGA | 3.34 | 3.56 | 2.48
28 | UAUGAC | 0.947 | 0.945 | 0.924
29 | UCCGAA | 1.1 | 1.1 | 1.13
30 | UGGACA | 0.973 | 0.993 | 0.99
31 | UAUGGG | 0.895 | 0.916 | 0.918
32 | GUCGAG | 0.954 | 0.931 | 0.991
33 | UGGAUU | 0.95 | 0.939 | 0.974
34 | AUAAUG | 0.87 | 0.985 | 0.875
35 | GUAUCA | 0.785 | 0.812 | 0.852
36 | GGAUAU | 0.937 | 0.921 | 0.959
37 | UCCCGA | 1.2 | 1.12 | 1.14
38 | CUGAAU | 1.01 | 1.05 | 1.01
39 | ACGAGU | 1.04 | 1.06 | 1.02
40 | AACACA | 0.942 | 1.02 | 0.978
41 | UGUCAC | 0.945 | 0.963 | 0.96
42 | ACCUGA | 1.51 | 1.48 | 1.37
43 | AGAGAG | 1.19 | 1.25 | 1.24
44 | CCCUGA | 1.44 | 1.41 | 1.35
45 | GUAAUA | 0.77 | 0.864 | 0.803
46 | GGUCUU | 0.91 | 0.864 | 0.932
47 | CCCUGU | 0.962 | 0.898 | 0.981
48 | AAAAAA | 1.25 | 1.51 | 1.36

Row | Sequence | RBNS R-value (protein concentration: 250 nM) | RBNS R-value (protein concentration: 500 nM) | RBNS R-value (protein concentration: 1000 nM)
49 | UAUUUA | 0.769 | 0.744 | 0.736
50 | CCACAA | 0.988 | 0.991 | 1
51 | AACCCG | 1.38 | 1.25 | 1.29
52 | CGGGGA | 1.15 | 1.1 | 1.16
53 | CAUCAU | 0.806 | 0.8 | 0.838
54 | CGUGAC | 1 | 0.946 | 1
55 | GAUAAC | 1.16 | 1.26 | 1.15
56 | GUGAAG | 0.986 | 0.998 | 1.03
57 | GAUCGU | 0.85 | 0.817 | 0.886
58 | GGAUCC | 1.04 | 0.978 | 1.05
59 | UAUUGG | 0.864 | 0.848 | 0.873
60 | UCCUGU | 0.873 | 0.838 | 0.868
61 | GAAUUU | 1.14 | 1.19 | 1.13
62 | UUGAUU | 2.69 | 2.96 | 2.18
63 | AAUUGA | 1.37 | 1.52 | 1.31
64 | AAUUAG | 0.847 | 0.908 | 0.88
65 | CCGAGA | 1.59 | 1.4 | 1.41
66 | GAUGAA | 1.88 | 2 | 1.59
67 | UGUAAU | 0.85 | 0.907 | 0.853
68 | GAUGGU | 1.18 | 1.23 | 1.13
69 | AUGGCA | 1.28 | 1.26 | 1.16
70 | CGAUGG | 1.24 | 1.23 | 1.17
71 | AUUUGU | 0.92 | 0.975 | 0.913
72 | CCAUGA | 1.4 | 1.43 | 1.27

Row | Sequence | RBNS R-value (protein concentration: 250 nM) | RBNS R-value (protein concentration: 500 nM) | RBNS R-value (protein concentration: 1000 nM)
73 | GGUGAU | 1.33 | 1.4 | 1.28
74 | CAUUUU | 0.932 | 0.925 | 0.962
75 | GAAUGC | 1.08 | 1.07 | 1.08
76 | CAUGAA | 0.967 | 1.05 | 1.01
77 | AUGUGC | 1.04 | 1.07 | 1
78 | ACUGCC | 1 | 0.929 | 0.986
79 | CCUCGA | 1.12 | 1.08 | 1.11
80 | AUGAUU | 2.75 | 3 | 2.19
81 | GUUGAU | 1.71 | 1.81 | 1.51
82 | AAUUAA | 0.748 | 0.862 | 0.797
83 | GAUGGC | 1.85 | 1.82 | 1.48
84 | GUGAUC | 1.06 | 1.1 | 1.06
85 | UGAUGC | 2.31 | 2.42 | 1.91
86 | GGGAAC | 1.14 | 1.14 | 1.17
87 | UCUAGU | 0.878 | 0.906 | 0.899
88 | UGACAA | 1.07 | 1.14 | 1.08
89 | ACAACG | 0.949 | 0.979 | 0.966
90 | ACCGAA | 1.07 | 1.11 | 1.09
91 | CUUUGA | 1.35 | 1.41 | 1.26
92 | AUUGAU | 2.21 | 2.4 | 1.85
93 | CAUCUC | 0.925 | 0.891 | 0.96
94 | UUGGGU | 0.975 | 0.933 | 0.982

Source: the supplement of paper PMC13392028
